Measured values taken from PubChem BioAssay (NCI).
The panel holds about 79,000 compounds, 15% with a hit somewhere; the sample as a whole holds those more often. Cut-off read from the data, not from the text of the source: active = growth inhibition above about 70%; inactive = the rest.

Tests used:
[1] = NCI Yeast Anticancer Drug Screen. Data for the rad50 strain (AID 155);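 note: 0% = growth of vehicle-only cultures of the same strain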; conditions: S. cerevisiae rad50 strain growth inhibition; at 50.0 µM; stronger effect = higher value
How it was run: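 Readout: growth inhibition relative to vehicle-treated cultures. Compound exposure was carried out in a genetically defined yeast strain deficient in DNA damage repair.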

[2] = NCI Yeast Anticancer Drug Screen. Data for the mec2-1 strain (AID 157); conditions: S. cerevisiae mec2-1 strain, at 50.0 µM, stronger effect = higher value
How it was run: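 Growth inhibition is read against vehicle-treated controls after compound exposure of the mec2-1 yeast strain, which is defective in DNA damage repair or cell cycle control.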

[3] = NCI Yeast Anticancer Drug Screen. Data for the sgs1 mgt1 strain (AID 161);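 note: 0% = growth of cultures given vehicle only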; conditions: S. cerevisiae sgs1 mgt1 strain, at 50.0 µM, stronger effect = higher value
How it was run: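 Compounds are added to genetically altered yeast, and growth is compared with cultures given vehicle alone to give percent inhibition.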

[4] = NCI Yeast Anticancer Drug Screen. Data for the cln2 rad14 strain (AID 165);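 note: 0% = growth equal to vehicle treated cultures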; conditions: S. cerevisiae cln2 rad14 strain, at 50.0 µM, stronger effect = higher value
How it was run: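 Growth inhibition, relative to vehicle-treated controls, is the read-out. The test organism is a yeast strain with defined genetic alterations, cln2 rad14.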

[5] = NCI Yeast Anticancer Drug Screen. Data for the bub3 strain (AID 167); conditions: S. cerevisiae bub3 mutant strain, at 50.0 µM, stronger effect = higher value
How it was run: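 Readout: yeast growth inhibition, expressed relative to vehicle-only wells. The test organism is a mutant strain from a panel with lesions in DNA repair or checkpoint genes.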

[6] = NCI Yeast Anticancer Drug Screen. Data for the mlh1 rad18 strain (AID 175); conditions: S. cerevisiae mlh1 rad18 strain growth inhibition; at 50.0 µM; stronger effect = higher value
How it was run: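 Cells of a genetically altered yeast strain, deficient in DNA damage repair, were treated with compound. Their growth was then compared with that of vehicle-treated cultures to give inhibition.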

Measured: growth inhibition

CC(C)(C)c1ccc(OCCOCCCl)c(Cl)c1
inactive: [1] 17.1% | [2] 15.4% | [3] 14.6% | [4] -19.9% | [5] 8.65% | [6] 15.2%

OC1CCC(C#CC#CC2CCC(O)CC2)CC1 (stereo not given)
inactive: [1] 2.05% | [2] -34.2% | [3] 3.05% | [4] 2.25% | [5] -23.7% | [6] -1.7%

CCOC(=O)C(NC(=O)NCc1ccc(F)cc1)C(F)(F)F (stereo not given)
inactive: [1] -46.7% | [2] 2.2% | [3] -31.5% | [4] 19.4% | [5] 51.9% | [6] -43.1%

C=CCOCn1cc(C)c(=O)[nH]c1=O
inactive: [1] 5.6% | [2] 17.4% | [3] 36.4% | [4] 5.5% | [5] 6.5% | [6] 17.4%

CCC(C)CCC(=O)C(C)C(=O)O (stereo not given)
inactive: [1] 5.7% | [2] 3.1% | [3] 3.45% | [4] -11.3% | [5] 4.45% | [6] 0.5%

CCOC(=O)CSc1cc(C)[o+]c(C)c1
inactive: [1] 4.6% | [2] 6.25% | [3] 6.8% | [4] 15% | [5] -6.4% | [6] -3.15%

CC(=O)OC1CC(=O)OC(C)(C)C2CC(=O)C3(C)C(CCC4(C)C(c5ccoc5)OC(=O)C5OC543)C12C (stereo not given)
inactive: [1] 20.5% | [2] -18.3% | [3] 11.1% | [4] 2.85% | [5] -6.55% | [6] 21.1%

CC(C)CCCC(C)C1CCC2C(CC(=O)O)C(C3(C)CCC(O)CC3=O)CCC2(C)C1 (stereo not given)
inactive: [1] 23.9% | [2] 27.1% | [3] 25.9% | [4] 8.35% | [5] 1.85% | [6] 33%

C(=N\NC1=NCCCN1)/c1ccc2ccccc2c1
inactive: [1] 4.45% | [2] 1.65% | [3] -13.8% | [4] -28.4% | [5] 0.05% | [6] 1.15%

NC(=O)Cc1[nH]ccc1C(=O)O
inactive: [1] 9.4% | [2] -9.75% | [3] -0.05% | [4] -18.6% | [5] -4.15% | [6] 12.1%

CC1(C)CCC2(C)CCC3(C)C(=CCC4C5(C)CCC(O)C(C)(C)C5CCC43C)C2C1 (stereo not given)
inactive: [1] 0.85% | [2] 6.3% | [3] -10.2% | [4] 16.2% | [5] 4.25% | [6] 0.5%

COc1ccc2nccc(SCC(=O)O)c2c1
inactive: [1] -5.25% | [2] 8.25% | [3] -29.6% | [4] 18.9% | [5] 37% | [6] 1.85%

C/C=C1/CC(C)C(C)(O)C(=O)OCC2C(O)CN3CCC(OC1=O)C23 (stereo not given)
inactive: [1] 12.4% | [2] -2.3% | [3] -15.5% | [4] -10.3% | [5] -3.85% | [6] -43.6%

CCCCCCCC/C=C\CCCCCCCC(=O)N1CCN(C(=O)CCCCCCC/C=C/CCCCCCCC)C1
inactive: [1] 20.4% | [2] -13.3% | [3] 4.05% | [4] 16.4% | [5] 0.15% | [6] -8.35%

CC1=C[C@@H]2[C@@H](CC(CO)=C[C@H]3[C@@H]4C(C)(C)[C@]4(OCC(C)C)[C@H](OCC(C)C)[C@@H](C)[C@]23O)C1=O
inactive: [1] -13.7% | [2] -14.2% | [3] -55.5% | [4] -0.1% | [5] -69.2% | [6] -13.9%

Cc1cc(S(=O)(=O)Nc2nc(N)n(C)n2)c(S)cc1Cl
inactive: [1] -19.1% | [2] -18.3% | [3] -3.3% | [4] -3.1% | [5] -29.2% | [6] -1.85%

CC(C)CCC[C@@H](C)[C@H]1CC[C@@]2(C)C3=C(C(=O)C[C@]12C)[C@@]1(C)CC[C@H](O)C(C)(C)[C@@H]1CC3=O
inactive: [1] 8.5% | [2] -16.7% | [3] 17.1% | [4] -40.6% | [5] 6.1% | [6] 10.3%

CC(=O)OCC1OC(OC(C)=O)C(NS(=O)(=O)c2ccc(C)cc2)C(OC(C)=O)C1OC(C)=O (stereo not given)
inactive: [1] 18.3% | [2] 4.25% | [3] 18.1% | [4] 17.8% | [5] -3.65% | [6] -4.65%

CCCCCCC(C)C(C#N)C(=O)OCC (stereo not given)
inactive: [1] -11.8% | [2] -11.8% | [3] -26.1% | [4] -4.15% | [5] -16.6% | [6] -14.3%

CC(=O)N1C(=O)C(=O)c2cc(Cl)ccc21
inactive: [1] -1.85% | [2] -6.9% | [3] 3.95% | [4] -2.1% | [5] -0.2% | [6] -1.6%
